Test systems include AAK1; ABL1-nonphosphorylated; ABL1-phosphorylated; ABL2.
What all share (details): concentration: 1 μM, replicates: in singlicate; n = 1

The structures appear in SMILES notation.
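Note: KINOMEscan kinase panel screen.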

Consider `Fc1cccc(CSc2nnc(-c3ccc4c(c3)CCO4)o2)c1`, for which the “%Inh” value is on record as 25% in the assay with AAK1, 20% in the assay with ABL1-nonphosphorylated, 7% in the assay with ABL1-phosphorylated and 22% with ABL2.

For the compound `Nc1nccc2scc(-c3ccc4c(c3)CCN4C(=O)Cc3ccccc3)c12` [GSK2576924], the “%Inh” value was found to be 8% in the assay on AAK1, 0% in the assay with ABL1-nonphosphorylated, 0% in the assay with ABL1-phosphorylated and 1% with ABL2.

With `Nc1nc(N)c2nc(-c3ccccc3)[nH]c2n1` [SKF-12778], the “%Inh” value was found to be 23% in the assay on AAK1, 18% with ABL1-nonphosphorylated, 15% in the assay on ABL1-phosphorylated and 9% with ABL2.

Consider `CCC(=O)c1c(-c2ccccc2)c2cc(Cl)ccc2c(=O)n1Cc1ccc(C(=O)O)cc1`, for which the “%Inh” value came to 0% in the assay with AAK1, 30% in the assay with ABL1-nonphosphorylated, 0% in the assay on ABL1-phosphorylated and 15% with ABL2.

As for `Cl.NS(=O)(=O)c1cccc(Nc2cc(-c3ccc(F)cc3)n[nH]2)c1` [GW824645], the “%Inh” value in the assay on AAK1 is 9%; with ABL1-nonphosphorylated, 5%; in the assay with ABL1-phosphorylated, 24%; in the assay on ABL2, 0%.

With `Cc1cc(Nc2nc(-c3cccc(C)n3)nc3ccccc23)ccn1` [GW872411], the “%Inh” value in the assay on AAK1 was found to be 0%; in the assay with ABL1-nonphosphorylated, 52%; with ABL1-phosphorylated, 13%; in the assay on ABL2 it was 0%.

For the compound `O=C(NCc1cccs1)c1cc(C(=O)c2c(Cl)cccc2Cl)c[nH]1` [GW823670], the “%Inh” value turned out to be 0% with AAK1, 18% with ABL1-nonphosphorylated, 27% in the assay on ABL1-phosphorylated and 0% in the assay on ABL2.

For the compound `COc1cc2nccc(Nc3cccc(Oc4ccccc4)c3)c2cc1OC.Cl` [GW284543], the “%Inh” value in the assay with AAK1 turned out to be 0%; in the assay with ABL1-nonphosphorylated it was 0%; in the assay with ABL1-phosphorylated, 0%; with ABL2, 15%.

As for `COC(=O)c1c(-c2ccccc2)c2cc(Br)ccc2c(=O)n1Cc1ccc(S(C)(=O)=O)cc1`, the “%Inh” value in the assay with AAK1 was 27%; in the assay with ABL1-nonphosphorylated it was 25%; in the assay with ABL1-phosphorylated it was 9%; in the assay on ABL2, 32%.

Take `Cc1cccc(-c2cc(-c3c[nH]nc3-c3ccccn3)ccn2)c1` [GW679395]: the “%Inh” value in the assay with AAK1 is on record as 14%; in the assay on ABL1-nonphosphorylated, 68%; with ABL1-phosphorylated, 29%; in the assay with ABL2 it was 48%.

The values are drawn from PMC5540273 (PLoS ONE, 2017).
